Screen size: about 150,000 compounds; about 6,500 (4.3%) were called active. Another 12% or so got no clear call; they are omitted. The call rests on the fitted dose curve; in most records, active means well fitted inhibition curve with a large enough effect (not every such curve was filed as active); inconclusive means small, poorly fitted or top-dose-only effect, or another doubt; inactive means no such curve, though single readings can be large or run the other way. Only a selection was taken, and actives are over-represented in it overall.
Target: 15-hydroxyprostaglandin dehydrogenase [NAD(+)] (Homo sapiens) (UniProt P15428)
Sequence (P15428 whole entry, looked up): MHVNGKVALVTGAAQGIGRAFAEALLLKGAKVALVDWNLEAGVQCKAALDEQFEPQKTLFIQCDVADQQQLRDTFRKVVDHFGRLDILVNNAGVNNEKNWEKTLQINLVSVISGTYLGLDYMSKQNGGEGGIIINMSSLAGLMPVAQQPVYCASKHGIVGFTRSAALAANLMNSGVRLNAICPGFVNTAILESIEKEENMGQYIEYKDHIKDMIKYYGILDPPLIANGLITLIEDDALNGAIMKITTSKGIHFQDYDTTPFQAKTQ
Assay: qHTS Assay for Inhibitors of HPGD (15-Hydroxyprostaglandin Dehydrogenase)
Conditions: purified HPGD, NADH fluorescence kinetic, PGE2 substrate; activity change, negative = inhibition: hits give low values
How it was run: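 NADH formation kinetics: reaction with 30 uM PGE2 and 1 mM NAD+ (final), 20 nM enzyme, Tris-HCl pH 8 with Tween 20, after 15 min compound preincubation at room temperature. Fluorescence change, last versus first of five reads.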
On the % scale 0 is the no-effect control and ±100 the full control effect; potency means the concentration at half of the fitted maximal effect.

Activity change, negative = inhibition, inactive:
CCC1C=C(c2ccccc2)C=CN=C1N(CC)CC (stereo unspecified) -4.96%
COc1ccc(CCNC(=O)CSc2nnc(-c3cccc(F)c3)o2)cc1OC -14.4%
COc1ccccc1OCCC(=O)OCC(=O)NCc1ccccc1 -9.44%
CC(=O)Oc1ccc(C(=O)Nc2nccs2)cc1 -13.6%
O=C(CCn1c(SCC(=O)c2ccccc2)nc2ccccc2c1=O)NCc1ccc(F)cc1 -4.59%
COc1ccc(Br)cc1C(=O)Nc1cccc(C)c1C -28.1%
N=c1c2c3c(sc2ncn1N)CCCCC3 -10.1%
COc1ccccc1NC(=O)CSc1nc2sc(C)c(C)c2c(=O)n1Cc1ccco1 -18.7%
COc1ccc(CCN(C(=O)COc2ccccc2)c2nc(-c3ccccc3)cs2)cc1OC -5.33%
COc1ccc(/C=N/OCC(=O)N(Cc2ccccc2)c2ccccc2C(=O)O)cc1 -8.65%
Cc1ccccc1-n1c(C)cc(/C=N/NC(=O)c2ccc(CN3CCOCC3)cc2)c1C -16.5%
CCCCOc1ccc(C(=O)NCC(=O)OCC(=O)N2CCN(S(=O)(=O)c3ccc(C)cc3C)CC2)cc1 -0.54%
CC1(OC(=O)c2ccc(Cl)nc2)C(=O)Cc2cc(-c3ccsc3)ncc2C1=O (stereo unspecified) 2.16%
Cc1ccc(CN2CCN(/N=C/c3cccnc3)CC2)c(C)c1 -0.74%
CCOC(=O)c1sc(NC(=O)CSc2nnc(-c3ccco3)o2)c(C(=O)OCC)c1C -18.6%
CCCCC/C=C\C/C=C\CCCCCCCCCC(=O)O -12.4%
Oc1ccc(Br)cc1C=Nc1ccc2[nH]ncc2c1 -20.6%
C=CCC1CCC(=O)N2CCCC12 (stereo unspecified) -1.41%
Cc1cc(F)ccc1S(=O)(=O)Nc1ncnc2scc(-c3ccc(F)cc3)c12 -6.93%
Cc1ccc(S(=O)(=O)N(C)C)cc1NC(=O)/C=C/c1cccs1 -12.9%
CCc1ccc(NC(=O)c2ccc(Cn3cc([N+](=O)[O-])cn3)cc2)cc1 -0.318%
O=C(c1cccs1)n1nc(NCc2ccccc2)nc1NCc1ccccc1 -18.3%
COc1ccc(CNC(=O)C2CCC(CNc3c(N4CCOCC4)c(=O)c3=O)CC2)cc1 (stereo unspecified) -17.3%
COc1ccc(N2C(=O)CNC2=S)cc1 -14.3%
COCCNC(=O)c1ccc(N2CCC3(CC2)OCCO3)c([N+](=O)[O-])c1 -17.4%
CN(C)c1ccc(/C=N\S(=O)(=O)c2ccccc2)cc1 -10.7%
Cn1c(CO)cnc1SCc1ccccc1 1.72%
COc1ccc2c(CC(=O)OCC(=O)Nc3ccccc3[N+](=O)[O-])coc2c1 -21.4%
CSc1nc2sc3c(c2c(=O)[nH]1)CCc1ccccc1-3 -7.61%
CC(=O)c1c(C)[nH]c(C(=O)OCC(=O)Nc2cc(S(=O)(=O)N3CCCCC3)ccc2C)c1C -12.5%
CCOC(=O)c1cnc(SCC(=O)Nc2cccc(OC)c2)nc1N -14.8%
CCN1CN(Cc2ccccc2)CNC1=S -9.5%
COc1ccc(CCNC(=O)c2ccco2)cc1 -3.27%
CCCN(CCC)C(=S)Nc1cc(C(=O)OC)ccc1C(=O)OC -9.23%
Cc1ccc(NC(=O)CCC(=O)N/N=C/c2ccco2)c(C)c1 -2.23%
CCC(C)NCCOCCOc1ccc(Br)cc1C (stereo unspecified) -6.54%
CCCCC(NS(=O)(=O)c1ccc(C)cc1)C(=O)Oc1ccc2c3c(c(=O)oc2c1)CCC3 (stereo unspecified) -8.04%
O=C(Nc1ccccc1)c1cccnc1Nc1ccccc1 -10.1%
Cc1nn(-c2ccccc2)c(-n2cccc2)c1C(=O)O -6.97%
CCCCNS(=O)(=O)c1ccc2nc(SCC(=O)Nc3cc(C)cc(C)c3)[nH]c2c1 -21.1%
CN(C)c1ccc(-n2cccc2/C=N/n2cnnc2)cc1 -4.13%
CN(C)S(=O)(=O)c1ccc(N2CCCC2=O)c([N+](=O)[O-])c1 -7.1%
Cc1nnc(OCC(=O)NCCC2=CCCCC2)c2ccccc12 -17.6%
Cc1ccc(S(=O)(=O)N2CCC(N3CCCCCC3)CC2)cc1 -7.84%
C/C=C(\C)C(=O)O[C@H]1CC(C)=C2C(=O)C=C(C)C2[C@@H]2OC(=O)[C@@](C)(OC(=O)C=C(C)C)C21 (stereo partly specified) -7.62%
O=[N+]([O-])c1ccc(N2CCNCC2)cc1NCc1cccnc1 -18.8%
Cc1ccc(CN2C(=O)N/C(=C/c3cc(C)n(-c4ccccn4)c3C)C2=O)cc1 -12.6%
CC1(C)CCc2nc(SCc3ccccc3)c(C#N)cc2C1 -11%
O=C(Cc1cc(=O)[nH][nH]1)N/N=C/c1ccccc1[N+](=O)[O-] -14.9%
O=C(Nc1nc(-c2ccc(-c3ccccc3)cc2)cs1)c1cnccn1 -5.23%
CCCCC1N2CC3([N+](=O)[O-])CN1CC([N+](=O)[O-])(C2)C3(C)C (stereo unspecified) -8.6%

Potency, active:
CCS(=O)(=O)Nc1ccc(C2=NN(S(=O)(=O)c3ccc(F)cc3)C(c3ccco3)C2)cc1 (stereo unspecified) 12.6 µM
O=C(Oc1ccccc1C(=S)N1CCCCC1)c1cc([N+](=O)[O-])cc([N+](=O)[O-])c1 14.1 µM
CC(=O)Nc1ccc(S(=O)(=O)NC2(C(F)(F)F)C(=O)Nc3c2c(=O)[nH]c(=O)n3Cc2ccccc2)cc1 (stereo unspecified) 17.8 µM
Clc1ccc(C2=CSC3=Nc4cccc5cccc(c45)N23)cc1 7.94 µM
Cc1ccc2c(c1)N(C(=O)CCC(=O)N1CCc3ccccc3C1)CCO2 14.1 µM
COc1ccc2c(c1)CCc1c(C(=O)N3CCCC3)noc1-2 20 µM
Cc1ccc(NC(=O)N2CCC(c3nc4c(nnn4Cc4c(F)cccc4Cl)c(=O)[nH]3)CC2)cc1 12.6 µM
c1ccc(Nc2n[nH]nc2-c2ccccc2)cc1 14.1 µM
COc1ccc(C(CCN(Cc2ccc(OC)c(OC)c2)C(=O)CCl)c2ccccc2)cc1 (stereo unspecified) 10 µM
O=C1c2ccccc2S(=O)(=O)N1CC(O)Cn1c2ccccc2c2ccccc21 (stereo unspecified) 8.91 µM

From PubChem BioAssay AID894 (National Center for Advancing Translational Sciences (NCATS), 2007)
